Records with an inconclusive call do not appear. Values without a mark were called inactive. Calls of active or inactive are those of the source. Calls come from the whole dose curve; as a rule, active = well fitted curve in the direction sought with a large enough effect; inconclusive = small, poorly fitted or top-dose-only effect, or another doubt; inactive = no such curve, though single readings can be large; an effect the other way counts as inactive or inconclusive.

These results are taken from PubChem BioAssay (NCATS).
% is set by controls: 0 for no effect and ±100 for the full control effect.

A short description of one assay: qHTS of pediatric cancer cell lines to identify multiple opportunities for drug repurposing: Primary screen for control Hh wild type fibroblast cells (AID 1347106).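 Note: a drop in luminescence marks cytotoxicity and a rise apparent proliferation; nearly all actives have a fitted effect of over 55% in size.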 Conditions: Hh wild-type fibroblast viability, CellTiter-Glo luminescence, 48 h; series mostly up to 46 µM. The essentials:
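Viability after 48 h compound treatment at 37C, 500-1,000 cells/well, read as ATP luminescence with CellTiter-Glo. Primary screens used 11-point (MIPE, 0.78 nM-46 µM) or 8-point (NPC, 0.59 nM-46 µM) final concentrations; follow-up screens used 11-point dilutions.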
Regarding `Cc1cccc(C(=O)O)c1O`, the molecule was classed as inactive.

Regarding `CCOc1cc(NC(C)=O)ccc1C(=O)OC`, the result was inactive.

`CCc1cccc(CC)c1NC(=O)CN(CC(=O)O)CC(=O)O`: the molecule was called inactive.

As for `O=C1c2cccc(O)c2C(=O)c2c(O)cccc21`, the outcome was inactive.

Consider `CCCCCCCC(=O)OCC(O)CO` (stereo unspecified), for which the molecule was called inactive.

On to `Cn1cc(C(=O)[C@@H]2CCc3nc[nH]c3C2)c2ccccc21`, for which the result was inactive.

On to `Cn1c([N+](=O)[O-])cnc1COC(N)=O`, for which the result was inactive.

Regarding `CC1CCN(CCCC(=O)c2ccc(F)cc2)CC1`, the result was inactive.

For `NS(=O)(=O)c1ccc(C(=O)O)cc1`, the molecule was called inactive.

For `OCc1ccc(Cl)cc1Cl`, the call was inactive.

With `CC(=O)Nc1ccc(C(=O)O)cc1`, the outcome was inactive.

Consider `CCCCCCCCCCCCCCCCCCO`, for which the molecule was classed as inactive.

As to `CCCCCOC(=O)Nc1nc(=O)n([C@@H]2O[C@H](C)[C@@H](O)[C@H]2O)cc1F`, the outcome was inactive.

For the molecule `CC(=O)NCc1c(I)c(NC(C)=O)c(I)c(C(=O)O)c1I`, the molecule was classed as inactive.

Regarding `Cc1cc(=O)[nH]c(=S)[nH]1`, the molecule was classed as inactive.

As to `O=C(O)CCCc1ccccc1`, the outcome was inactive.

Take `COC(=O)c1ccc(O)cc1`: the molecule was called inactive.

On to `CCOC(=O)[C@H](CCc1ccccc1)N[C@@H](C)C(=O)N1CCC[C@H]1C(=O)O`, for which the outcome was inactive.

With `C[C@H]1COc2c(C3(N)CC3)c(F)cc3c(=O)c(C(=O)O)cn1c23`, the call was inactive.

With `COc1nccnc1NS(=O)(=O)c1ccc(N)cc1`, the result was inactive.

As for `NS(=O)(=O)c1cc2c(cc1C(F)(F)F)NCNS2(=O)=O`, the result was inactive.

For `Cc1cccc(Nc2ccccc2C(=O)O)c1C`, the call was inactive.

Regarding `O=C(/C=C/c1ccc(O)c(O)c1)O[C@@H]1C[C@@](OC(=O)/C=C/c2ccc(O)c(O)c2)(C(=O)O)C[C@@H](O)[C@@H]1O`, the molecule was classed as inactive.

Take `CN1CC(=O)NC1=N`: the outcome was inactive.

With `N[C@@H](Cc1ccc(O)cc1)C(=O)O`, the activity change, negative = cytotoxic was 11.3% [at 9.22 µM].

As to `CC1(C)S[C@@H]2[C@H](NC(=O)C(C(=O)O)c3ccccc3)C(=O)N2[C@H]1C(=O)O` (stereo partly specified), the call was inactive.

For `CC(=O)OC[C@H]1O[C@@](COC(C)=O)(O[C@H]2O[C@H](COC(C)=O)[C@@H](OC(C)=O)[C@H](OC(C)=O)[C@H]2OC(C)=O)[C@@H](OC(C)=O)[C@@H]1OC(C)=O`, the outcome was inactive.

With `OC[C@@H](O)[C@@H](O)[C@H](O)[C@H](O)CO`, the molecule was called inactive.

Consider `O=c1[nH]c2cc(C(F)(F)F)c(N3CCOCC3)cc2n(CP(=O)(O)O)c1=O`, for which the molecule was called inactive.

Consider `Cc1ncc(CO)c(CN)c1O`, for which the call was inactive.

As for `O=C(O)c1cc(=O)c2ccccc2o1`, the result was inactive.

On to `COc1ccc(C(=O)NCc2ccc(OCCN(C)C)cc2)cc1OC`, for which the outcome was inactive.

For the molecule `CC1CCc2cc(F)cc3c(=O)c(C(=O)O)cn1c23` (stereo unspecified), the molecule was called inactive.

Regarding `NNC(=O)CP(=O)(c1ccccc1)c1ccccc1`, the outcome was inactive.

Regarding `CN1CCCN=C1COC(=O)C(O)(c1ccccc1)C1CCCCC1` (stereo unspecified), the call was inactive.

In the case of `NS(=O)(=O)c1cc(C2(O)NC(=O)c3ccccc32)ccc1Cl` (stereo unspecified), the outcome was inactive.

Turning to `Cc1ccsc1/C=C/C1=NCCCN1C`, the result was inactive.

In the case of `CC(=O)Nc1ccc(OCCOCCOc2ccc(NC(C)=O)cc2)cc1`, the call was inactive.

The next assay in a line: qHTS of pediatric cancer cell lines to identify multiple opportunities for drug repurposing: Primary screen for Rh30 cells (AID 1347107). Note: nearly all actives have a fitted effect of over 75% in size. Conditions: Rh30 rhabdomyosarcoma viability, CellTiter-Glo luminescence, 48 h; series mostly up to 46 µM. The essentials: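 Cells (500-1,000/well) rested 5 h, then received compounds for 48 h; metabolically active cells were measured by CellTiter-Glo luminescence. Final concentrations spanned up to 46 µM (MIPE, 11-point) or 0.59 nM-46 µM (NPC, 8-point) in primary screens, 11-point in follow-ups.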
With `Cc1cccc(C(=O)O)c1O`, the result was inactive.

For `CCOc1cc(NC(C)=O)ccc1C(=O)OC`, the outcome was inactive.

In the case of `CCc1cccc(CC)c1NC(=O)CN(CC(=O)O)CC(=O)O`, the molecule was classed as inactive.

With `O=C1c2cccc(O)c2C(=O)c2c(O)cccc21`, the call was inactive.

On to `CCCCCCCC(=O)OCC(O)CO` (stereo unspecified), for which the molecule was classed as inactive.

With `Cn1cc(C(=O)[C@@H]2CCc3nc[nH]c3C2)c2ccccc21`, the call was inactive.

For `Cn1c([N+](=O)[O-])cnc1COC(N)=O`, the result was inactive.

With `CC1CCN(CCCC(=O)c2ccc(F)cc2)CC1`, the molecule was called inactive.

As to `NS(=O)(=O)c1ccc(C(=O)O)cc1`, the outcome was inactive.

With `OCc1ccc(Cl)cc1Cl`, the result was inactive.

Regarding `CC(=O)Nc1ccc(C(=O)O)cc1`, the outcome was inactive.

On to `CCCCCCCCCCCCCCCCCCO`, for which the molecule was classed as inactive.

Consider `CCCCCOC(=O)Nc1nc(=O)n([C@@H]2O[C@H](C)[C@@H](O)[C@H]2O)cc1F`, for which the molecule was classed as inactive.

In the case of `CC(=O)NCc1c(I)c(NC(C)=O)c(I)c(C(=O)O)c1I`, the result was inactive.

Regarding `Cc1cc(=O)[nH]c(=S)[nH]1`, the result was inactive.

For `O=C(O)CCCc1ccccc1`, the outcome was inactive.

Take `COC(=O)c1ccc(O)cc1`: the outcome was inactive.

As for `CCOC(=O)[C@H](CCc1ccccc1)N[C@@H](C)C(=O)N1CCC[C@H]1C(=O)O`, the result was inactive.

`C[C@H]1COc2c(C3(N)CC3)c(F)cc3c(=O)c(C(=O)O)cn1c23`: the molecule was called inactive.

`COc1nccnc1NS(=O)(=O)c1ccc(N)cc1`: the molecule was classed as inactive.

Consider `NS(=O)(=O)c1cc2c(cc1C(F)(F)F)NCNS2(=O)=O`, for which the outcome was inactive.

Consider `Cc1cccc(Nc2ccccc2C(=O)O)c1C`, for which the call was inactive.

Regarding `O=C(/C=C/c1ccc(O)c(O)c1)O[C@@H]1C[C@@](OC(=O)/C=C/c2ccc(O)c(O)c2)(C(=O)O)C[C@@H](O)[C@@H]1O`, the molecule was called inactive.

In the case of `CN1CC(=O)NC1=N`, the molecule was called inactive.

Consider `N[C@@H](Cc1ccc(O)cc1)C(=O)O`, for which the activity change, negative = cytotoxic is 21.6% [at 9.22 µM].

`CC1(C)S[C@@H]2[C@H](NC(=O)C(C(=O)O)c3ccccc3)C(=O)N2[C@H]1C(=O)O` (stereo partly specified): the call was inactive.

As to `CC(=O)OC[C@H]1O[C@@](COC(C)=O)(O[C@H]2O[C@H](COC(C)=O)[C@@H](OC(C)=O)[C@H](OC(C)=O)[C@H]2OC(C)=O)[C@@H](OC(C)=O)[C@@H]1OC(C)=O`, the molecule was classed as inactive.

`OC[C@@H](O)[C@@H](O)[C@H](O)[C@H](O)CO`: the molecule was called inactive.

As for `O=c1[nH]c2cc(C(F)(F)F)c(N3CCOCC3)cc2n(CP(=O)(O)O)c1=O`, the molecule was classed as inactive.

In the case of `Cc1ncc(CO)c(CN)c1O`, the result was inactive.

Regarding `O=C(O)c1cc(=O)c2ccccc2o1`, the molecule was classed as inactive.

As to `COc1ccc(C(=O)NCc2ccc(OCCN(C)C)cc2)cc1OC`, the outcome was inactive.

In the case of `CC1CCc2cc(F)cc3c(=O)c(C(=O)O)cn1c23` (stereo unspecified), the molecule was classed as inactive.

Take `NNC(=O)CP(=O)(c1ccccc1)c1ccccc1`: the molecule was called inactive.

For the molecule `CN1CCCN=C1COC(=O)C(O)(c1ccccc1)C1CCCCC1` (stereo unspecified), the result was inactive.

In the case of `NS(=O)(=O)c1cc(C2(O)NC(=O)c3ccccc32)ccc1Cl` (stereo unspecified), the call was inactive.

Regarding `Cc1ccsc1/C=C/C1=NCCCN1C`, the molecule was called inactive.

In the case of `CC(=O)Nc1ccc(OCCOCCOc2ccc(NC(C)=O)cc2)cc1`, the call was inactive.
